PubChem BioAssay AID1259343 (VanderVen Lab, College of Veterinary Medicine, Cornell …, 2017)
Out of some 6,200 compounds screened, about 2,900 (47%) were called active. The set was probably picked from earlier hits. This is one part of the list. Unmarked numbers belong to inactive results. No stated cut-off is given here; in the data, active means inhibition above about 50%; inactive means the rest.

Test: Mycobacterium tuberculosis growth inhibition, primary screen (AID 1259343)
Conditions: inhibition: at 10 µM, stronger effect = higher value; outcome: 10 uM

Compound | inhibition
Nc1c(C(=O)CCC(=O)O)oc2ccc(Br)cc12 | 68% (active)
COc1ccc(OCC(=O)Nc2cc(C3CC3)nn2-c2nc(C)cc(=O)[nH]2)cc1 | -5.9%
CC(C)(C)c1cc(C(c2ccncc2)N2CCOCC2)cc(C(C)(C)C)c1O (stereo not drawn) | 94.5% (active)
Cc1cc(=O)[nH]c(-n2nc(-c3cccs3)cc2NC(=O)CC(C)(C)C)n1 | -0.63%
COc1ccc(C(=O)N2CCC(C(=O)Nc3cccc(-c4cccc(Cl)c4)c3)CC2)o1 | 70.5% (active)
CC(C)N1C(=O)C(=Cc2ccc(O)cc2)SC1=S | 36.9%
NC(COCc1ccccc1)c1csc(Nc2ccc(C(F)(F)F)cn2)n1 (stereo not drawn) | 66.5% (active)
CN(C1CCCCC1)S(=O)(=O)NC1COc2ccccc21 (stereo not drawn) | 37.8%
Cc1nnc(SCc2cccc3ccccc23)[nH]c1=O | 88.9% (active)
COCC(C)Nc1ncnc2c1c(-c1ccccc1)cn2-c1ccc(F)cc1 (stereo not drawn) | 72.1% (active)
Cc1ccc(-c2c(N)n[nH]c2C(F)(F)F)cc1 | 32%
CC(C)(C)c1cc2nc(C(=O)O)cc(-c3cccc(F)c3)n2n1 | 64.4% (active)
CC(C)CC(=O)NCC1CCN(c2ccc(Cl)cc2)C1 (stereo not drawn) | 68.8% (active)
O=S(=O)(NC1CCCCCC1)c1ccc(F)c(F)c1 | -47.6%
Cc1oc(-c2ccc(Cl)cc2)nc1CN(C)Cc1ccc2nonc2c1 | 31.7%
Cc1cc(=O)[nH]c(-n2nc(C)cc2NC(=O)c2ccc3ccccc3c2)n1 | 94.6% (active)
COCc1cc(C)nc(N/N=C\c2ccccc2[N+](=O)[O-])c1C#N | -18.7%
CCc1ccc(C(C)NC(=O)c2ccc(S(=O)(=O)C(F)F)cc2)cc1 (stereo not drawn) | -35.3%
CCC(C)c1ccc(Nc2nc(C)c(C)s2)cc1 (stereo not drawn) | 41.7%
CC(=O)c1ccc(-c2ccc(Br)s2)cc1 | 37%
CC(C)c1nc(CCNC(=O)C2CC2c2cccc(O)c2)cs1 (stereo not drawn) | 39.2%
CN(c1ccccc1)c1nnc(C(O)c2cc(F)c(F)c(F)c2)s1 (stereo not drawn) | 69.1% (active)
COc1cc(C(=O)Nc2cc(C)cc(C)c2)cc(Cl)c1O | -11.6%
O=C(NC1CC1)c1c(NC(=O)C23CC4CC(CC(C4)C2)C3)sc2c1CCCC2 | 41.1%
CC(=NNC(=S)NC(C)C)c1ccc2c(c1)Nc1ccccc1S2 | 20.4%
CCCc1nc(N2CCNCC2)c2c(C)nn(-c3ccc(F)cc3)c2n1 | 42%
Cc1nc(SC(C)C(=O)NC(N)=O)c2c(C)c(C)sc2n1 (stereo not drawn) | -7.75%

Compound | inhibition
COc1cc(NC(=O)CSc2ncnc3c2cnn3C)cc(OC)c1 | 35.5%
CCCCCCSC1=C(C#N)C2(CCCCC2)C(C#N)C(=O)N1 (stereo not drawn) | 4.19%
Cc1ccc(-c2nc(CN3CCN(c4ccc(Cl)cn4)CC3)c(C)o2)o1 | 47.3%
Cc1noc(-c2ccnc(NCc3ccc(C#N)cc3)c2)n1 | 22.9%
COc1ccc(-c2cc(O)cc3sc(=O)oc23)cc1 | 69.8% (active)
S=c1[nH]nc(COc2ccc(Cl)cc2Cl)o1 | 79.7% (active)
CS(=O)(=O)c1nc(-c2ccccc2)cc(C(F)(F)F)n1 | 99.7% (active)
Fc1ccc(-c2c[nH]c(=S)[nH]2)cc1 | 90.2% (active)
N#Cc1cccc(COc2ccc(NC(=O)C3CCCO3)cc2F)c1 (stereo not drawn) | 91.9% (active)
O=c1ccc(-c2ccc(F)cc2)nn1Cc1cccc(C(F)(F)F)c1 | 35.1%
CCCN(C)c1cc(Oc2ccc(C)cc2)ncn1 | 25.2%
CCCCNC(=S)N1CC2(C)CC1CC(C)(C)C2 (stereo not drawn) | 90.3% (active)
COC(=O)c1c(NC(=O)c2ccccc2Br)sc(C)c1C | 88.2% (active)
COc1ccc(CNC(=O)Nc2ncc([N+](=O)[O-])s2)cc1 | 11.6%
Cc1ccc(-c2cc(CNCc3ccco3)no2)c(C)c1 | 27.2%
CCCc1cc(=O)[nH]c(-n2nc(C)cc2NC(=O)C2CC2)n1 | 101% (active)
OC(c1ccccc1)C1CCN(c2cncc(Cl)n2)CC1 (stereo not drawn) | 44.6%
Fc1ccc(OCc2nnc(-c3ccc(Br)cc3)o2)cc1 | -26.1%
CC(=O)c1ccc(OCC(=O)NC(C)c2ccc(CC(C)C)cc2)cc1 (stereo not drawn) | 46.8%
O=C(NCC1CCCC1)n1ccnc1 | 79.2% (active)
CCN1CCN(Cc2ccc(-c3cc4c(N[C@H](C)c5ccccc5)ncnc4[nH]3)cc2)CC1 | 16.6%
CC(C)c1cc(=O)[nH]c(-n2nc(-c3cccs3)cc2N)n1 | 1.53%
NC(=S)COc1ccc(F)cc1 | 77.8% (active)
Cc1nn(CC(O)Cn2c(C)c(C)c3cccc(Cl)c32)c(C)c1Br (stereo not drawn) | 25.1%
Cc1ccc(NC(=O)N2CCN(CCCOC(c3ccc(Cl)cc3)c3ccc(Cl)cc3)CC2)cc1 | -2.85%
Cc1cccc(-c2nnc(C(C)Oc3ccccc3C#N)o2)c1 (stereo not drawn) | 23.4%
